{"source": "the supplement of paper PMC8728848", "experiment_in_all_cases": "glycan array binding signal (z-score within array); higher = stronger binding", "details_in_all_cases": "glycan notation: IUPAC condensed, linker removed", "key": {"[1]": {"system": "Fuc(a1-3)[Gal(b1-4)]GlcNAc(b1-3)Gal(b1-3)[Fuc(a1-4)]GlcNAc", "method_in_brief": "(§1)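 From the Consortium for Functional Glycomics database, 3228 arrays were curated, keeping only those whose protein sequence was available. Binding is given as a within-array Z-score averaged across arrays sharing a protein sequence and across linkers. Negative Z-scores can be read as non-binding.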"}, "[2]": {"system": "Fuc(a1-3)[Gal(b1-4)]GlcNAc(b1-4)Gal(b1-4)[Fuc(a1-3)]GlcNAc(b1-4)Gal(b1-4)[Fuc(a1-3)]GlcNAc", "method_in_brief": "as §1"}, "[3]": {"system": "Fuc(a1-3)[Gal(b1-4)]GlcNAc(b1-4)Gal(b1-4)[Fuc(a1-3)]GlcNAc", "method_in_brief": "as §1"}, "[4]": {"system": "Fuc(a1-3)[Gal(b1-4)]GlcNAc", "method_in_brief": "as §1"}, "Gal(a1-3)Gal(b1-3)Glc": {"system": "Gal(a1-3)Gal(b1-3)Glc", "method_in_brief": "as §1"}, "[5]": {"system": "Fuc(a1-3)[Gal(b1-4)]GlcNAc(b1-3)Gal(b1-4)[Fuc(a1-3)]GlcNAc(b1-3)Gal(b1-4)[Fuc(a1-3)]GlcNAc", "method_in_brief": "as §1"}, "[6]": {"system": "Fuc(a1-3)[Gal(b1-4)]GlcNAc(b1-3)Gal(b1-4)[Fuc(a1-3)]GlcNAc", "method_in_brief": "as §1"}, "[7]": {"system": "Fuc(a1-3)[Gal(b1-4)]GlcNAc(b1-6)GalNAc", "method_in_brief": "as §1"}, "[8]": {"system": "Fuc(a1-3)[Gal(b1-4)]GlcNAc6S", "method_in_brief": "as §1"}, "Fuc(a1-4)GlcNAc": {"system": "Fuc(a1-4)GlcNAc", "method_in_brief": "as §1"}, "Gal(a1-3)Gal(b1-3)GlcNAc": {"system": "Gal(a1-3)Gal(b1-3)GlcNAc", "method_in_brief": "as §1"}, "[9]": {"system": "Gal(a1-3)Gal(b1-4)GlcNAc(b1-2)Man(a1-3)[Gal(a1-3)Gal(b1-4)GlcNAc(b1-2)Man(a1-6)]Man(b1-4)GlcNAc(b1-4)GlcNAc", "method_in_brief": "as §1"}, "[10]": {"system": "Fuc(a1-3)[Gal(b1-4)]GlcNAc(b1-6)[Gal(b1-3)GlcNAc(b1-3)]Gal(b1-4)Glc", "method_in_brief": "as §1"}, "Fuc(b1-3)GlcNAc": {"system": "Fuc(b1-3)GlcNAc", "method_in_brief": "as §1"}, "[11]": {"system": "Fuc(a1-3)[Gal3S(b1-4)]Glc6S", "method_in_brief": "as §1"}, "[12]": {"system": "Gal(a1-3)Gal(b1-3)GlcNAc(b1-2)Man(a1-3)[Gal(a1-3)Gal(b1-3)GlcNAc(b1-2)Man(a1-6)]Man(b1-4)GlcNAc(b1-4)GlcNAc", "method_in_brief": "as §1"}, "[13]": {"system": "Gal(a1-3)Gal(b1-3)GlcNAc(b1-3)GalNAc", "method_in_brief": "as §1"}, "[14]": {"system": "Fuc(a1-3)[Neu5Ac(a2-3)]Gal(b1-4)GlcNAc(b1-3)GalNAc", "method_in_brief": "as §1"}, "[15]": {"system": "Gal(a1-3)Gal(b1-3)[Fuc(a1-4)]GlcNAc(b1-2)Man(a1-3)[Gal(a1-3)Gal(b1-3)[Fuc(a1-4)]GlcNAc(b1-2)Man(a1-6)]Man(b1-4)GlcNAc(b1-4)GlcNAc", "method_in_brief": "as §1"}}, "note": "The sample as a whole holds a higher share of the strongest signals than the screen did."}
{"substance": "SRLC (Mus musculus), Q8VIF6", "values": [{"measurement": "glycan array binding signal (z-score)", "setting": "[1]", "value": 4.31}, {"measurement": "glycan array binding signal (z-score)", "setting": "[2]", "value": 7.13}, {"measurement": "glycan array binding signal (z-score)", "setting": "[3]", "value": 4.46}, {"measurement": "glycan array binding signal (z-score)", "setting": "[4]", "value": 6.98}, {"measurement": "glycan array binding signal (z-score)", "setting": "Gal(a1-3)Gal(b1-3)Glc", "value": -0.234}]}
{"substance": "CHI3L1 (Homo sapiens), P36222", "values": [{"measurement": "glycan array binding signal (z-score)", "setting": "[1]", "value": -0.081}]}
{"substance": "HARE (Homo sapiens), Q8WWQ8", "values": [{"measurement": "glycan array binding signal (z-score)", "setting": "[5]", "value": 0.285}]}
{"substance": "Siglec-8 (Homo sapiens), Q9NYZ4", "values": [{"measurement": "glycan array binding signal (z-score)", "setting": "[6]", "value": -0.046}, {"measurement": "glycan array binding signal (z-score)", "setting": "[7]", "value": -0.063}, {"measurement": "glycan array binding signal (z-score)", "setting": "[8]; mutation: R125K", "value": 5.35}, {"measurement": "glycan array binding signal (z-score)", "setting": "[4]; mutation: R125K", "value": -0.361}, {"measurement": "glycan array binding signal (z-score)", "setting": "Fuc(a1-4)GlcNAc; mutation: R125K", "value": 2.97}]}
{"substance": "C3b (Homo sapiens), P01024", "values": [{"measurement": "glycan array binding signal (z-score)", "setting": "[3]", "value": -0.595}, {"measurement": "glycan array binding signal (z-score)", "setting": "Fuc(a1-4)GlcNAc", "value": 3.19}, {"measurement": "glycan array binding signal (z-score)", "setting": "Gal(a1-3)Gal(b1-3)GlcNAc", "value": 1.35}]}
{"substance": "Avaren (Actinomycete K97)", "values": [{"measurement": "glycan array binding signal (z-score)", "setting": "[7]", "value": -0.094}, {"measurement": "glycan array binding signal (z-score)", "setting": "[8]", "value": -0.109}, {"measurement": "glycan array binding signal (z-score)", "setting": "[9]", "value": -0.106}]}
{"substance": "Neurocan (Homo sapiens), O14594", "values": [{"measurement": "glycan array binding signal (z-score)", "setting": "[10]", "value": 2.26}, {"measurement": "glycan array binding signal (z-score)", "setting": "Fuc(b1-3)GlcNAc", "value": -0.101}]}
{"substance": "Regenerating Gene IV (Homo sapiens), Q9BYZ8", "values": [{"measurement": "glycan array binding signal (z-score)", "setting": "[8]", "value": -0.14}]}
{"substance": "CHT (Homo sapiens)", "values": [{"measurement": "glycan array binding signal (z-score)", "setting": "[4]; mutation: D138V, E140I", "value": -0.176}, {"measurement": "glycan array binding signal (z-score)", "setting": "Fuc(b1-3)GlcNAc; mutation: D138V, E140I", "value": -0.132}]}
{"substance": "PILRb (Mus musculus), Q2YSF2", "values": [{"measurement": "glycan array binding signal (z-score)", "setting": "[11]", "value": -0.626}, {"measurement": "glycan array binding signal (z-score)", "setting": "[12]", "value": 6.25}, {"measurement": "glycan array binding signal (z-score)", "setting": "[13]", "value": -0.312}]}
{"substance": "wLAT-1A (Homo sapiens), Q01650", "values": [{"measurement": "glycan array binding signal (z-score)", "setting": "[11]", "value": 3.91}]}
{"substance": "Aggrecan (Rattus norvegicus), NP_071526", "values": [{"measurement": "glycan array binding signal (z-score)", "setting": "[14]", "value": 0.658}, {"measurement": "glycan array binding signal (z-score)", "setting": "Gal(a1-3)Gal(b1-3)GlcNAc", "value": -0.05}]}
{"substance": "MpAFP RI GFP (Marinomonas primoryensis)", "values": [{"measurement": "glycan array binding signal (z-score)", "setting": "[15]", "value": 2.56}]}
